Source: PubChem BioAssay
GLP-1R inv ag: qHTS of GLP-1 Receptor Inverse Agonists (Inhibition Mode). Glucagon-like peptide 1 receptor (Homo sapiens), P43220. HEK293 GLP-1R CRE-luciferase, luminescence, 24 h; GLP-1R form is constitutively active. Potency, µM (series often up to 38.3 µM), without a hit: at the top dose activity change, negative = inhibition, actives largely listed as inhibitors. hit rate 1.6% among 410,000. AID 624417, 2012; also: potency is read from the fitted curve at half-maximal effect; % is scaled to controls: 0 for no effect and ±100 for the full control effect; nearly all actives have a fitted effect of over 55% in size
Target sequence (P43220 whole entry, looked up): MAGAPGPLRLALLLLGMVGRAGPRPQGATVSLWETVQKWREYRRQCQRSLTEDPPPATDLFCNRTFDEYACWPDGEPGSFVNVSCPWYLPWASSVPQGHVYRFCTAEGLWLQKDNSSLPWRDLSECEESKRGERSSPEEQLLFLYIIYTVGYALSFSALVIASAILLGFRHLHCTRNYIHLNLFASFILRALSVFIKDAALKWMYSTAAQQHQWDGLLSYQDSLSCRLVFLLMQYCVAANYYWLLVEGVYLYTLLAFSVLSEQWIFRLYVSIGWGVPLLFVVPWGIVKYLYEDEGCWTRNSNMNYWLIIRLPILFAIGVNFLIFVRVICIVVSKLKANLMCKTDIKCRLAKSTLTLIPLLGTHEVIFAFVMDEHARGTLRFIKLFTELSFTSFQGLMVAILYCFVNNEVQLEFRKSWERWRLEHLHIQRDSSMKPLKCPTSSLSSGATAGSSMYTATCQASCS
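Constitutively active GLP-1R drives a cAMP-responsive luciferase in stably transfected HEK293 cells; test compounds are added after overnight (12 h) attachment and left 24 hr, and signal loss in luminescence marks inhibition.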
GLP1R cytotox: qHTS of GLP-1 Receptor Inverse Agonists: Cytotox Screen. AID 624418, 2012. Potency, µM (highest dose often 38.3 µM), for inactives: at the highest dose activity change, negative = inhibition, most hits filed as inhibitors. hit rate 0.13% among 410,000. HEK293 cAMP-luciferase reporter cells, luminescence, 24 h;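 also: loss of luciferase light is scored as toxicity; potency is read from the fitted curve at half-maximal effect; % is scaled to controls: 0 for no effect and ±100 for the full control effect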
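Cells in DMEM/10% Nu serum/1% pen-strep, 1536-well format. Pre-incubated 12 h, dosed with 23 nL compound, incubated a further 24 h. Luciferase detection, 12 min at room temp, luminescence.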
MmCpn inh: Inhibitors of TCP-1 ring complex (TRiC) of Methanococcus maripaludis (MmCpn): qHTS; purified Mm-Cpn ATPase, ADP Transcreener TR-FRET; AID 504842, 2011; Chaperonin Mm-Cpn (Methanococcus maripaludis); Potency, µM (top dose mostly 76.9 µM), for the others: at the highest dose activity, negative = inhibition, most hits filed as inhibitors; hit rate 0.031% among 330,000; also: potency is read from the fitted curve at half-maximal effect; % is scaled to controls: 0 for no effect and ±100 for the full control effect; nearly all actives have a fitted effect of over 80% in size
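Quantitative HTS used 25 nM Mm-CPN and 10 uM ATP in magnesium/KCl Tris buffer, pH 7.4, with 1 mM DTT. Hydrolysis ran 30 min at 37°C; ADP was read by HTRF.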
uPA generation: qHTS for Inhibitors of Cell Surface uPA Generation; cell surface uPA generation assay, qHTS; Potency, µM (titrated, usually from 38.3 µM), for inactives: at the top dose activity change, negative = inhibition, hits mostly inhibitors; hit rate 0.31% among 330,000; AID 540303, 2011; active = well fitted inhibition curve with a large enough effect; inconclusive = small, poorly fitted or top-dose-only effect; inactive = no such curve, though single readings can be large or run the other way; tested in mouse RAW 264.7 cells; also: potency is read from the fitted curve at half-maximal effect; % is scaled to controls: 0 for no effect and ±100 for the full control effect; nearly all actives have a fitted effect of over 55% in size
CCT chaperon mod: High-Throughput Screening for Modulators of Cytosolic Chaperonin Activity. purified chaperonin ATPase assay, HTRF ADP detection, 30 min. AID 651819, 2012. activity change, % (concentration not given with the values), hits read low. hit rate 0.3% among 360,000; in the data active = activity change below about -30%; also: % is scaled to controls: 0 for no effect and ±100 for the full control effect
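ATPase activity: ADP formed was measured by HTRF Transcreener (665/615 nm ratio) after 30 min at 37 deg C with 10 uM ATP. Compounds screened at one 76 uM concentration against 40 or 20 nM TRiC in Tris pH 7.4/KCl/MgCl2/DTT buffer.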
GLP-1R agonist: qHTS of GLP-1 Receptor Agonists; Glucagon-like peptide 1 receptor (Homo sapiens), P43220; HEK293 GLP-1R CRE-luciferase, luminescence, 4-6 h; cells express a hypersensitive GLP-1R form; Potency, µM (doses to about 45.6 µM), for the others: at the highest dose activation, most hits filed as activators; hit rate 0.007% among 380,000; AID 624172, 2012; also: potency is read from the fitted curve at half-maximal effect; % of control where 0% means no effect
Active calls of the source: *; ? = inconclusive; . = no result given. The list is not random: actives were taken first. Their share in the collection is about 2.2%. Unless noted, calls follow the shape of the dose curve; as a rule, active = well fitted curve in the direction sought with a large enough effect; inconclusive = small, poorly fitted or top-dose-only effect, or another doubt; inactive = no such curve, though single readings can be large; an effect the other way counts as inactive or inconclusive.

SMILES | GLP-1R inv ag | GLP1R cytotox | MmCpn inh | uPA generation | CCT chaperon mod | GLP-1R agonist
CCc1nn(CC(=O)N2CCN(c3cccc(C)c3C)CC2)c(=O)c2cc3sccc3n12 | -4% | -4% | . | . | . | .
O=C(NC(=O)N1CCN(c2cccc(Cl)c2)CC1)c1ccc(Cl)cc1 | 3.2µM* | 5% | 1% | -3% | 0 | -17%
CCC(C)Sc1cccc(-c2nc3cc(C)ccn3c2NC2CCCCC2)c1 (centres undefined) | 5µM* | ? | -2% | -2% | -4 | 2%
CC(C)(C)OC(=O)N(CCc1ccccc1)Cc1cccc(OCc2cccc(NC(=O)C3CC3)c2)c1 | ? | -7% | . | ? | 1 | -2%
COC(=O)c1ccc(NC(=O)N2CCc3c([nH]c4ccccc34)C2c2ccc(C)cc2)cc1 (centres undefined) | 4.5µM* | -17% | . | . | . | .
Cc1cc(C(=O)CN2c3cccc4cccc(c34)S2(=O)=O)c(C)n1C | ? | -12% | 0% | 2µM* | -1 | 13%
COc1ccc(OC)c(NC(=O)Cc2c(C)n(C(=O)c3ccc(Cl)cc3)c3ccc(OC)cc23)c1 | 12% | 25% | . | . | . | .
CCC(C)(C)C1CCC2(CC1)NC(=O)N(CC(=O)N(C)Cc1ccc(OC(F)F)cc1)C2=O (centres undefined) | 1.4µM* | -11% | -3% | -10% | -2 | 14%
O=C(Nc1ccc(-c2noc(CCc3ccccc3)n2)cc1)c1ccco1 | ? | -13% | -3% | -4% | -56* | -5%
COc1cc2c(cc1OC)C(C)N(C(=O)c1c(-c3ccccc3)noc1C)CC2 (centres undefined) | ? | ? | 1% | 6.3µM* | 2 | 2%
CCN1CCN(CC(=O)Nc2ccc(S(=O)(=O)N3C(C)CCCC3C)cc2)CC1 (centres undefined) | 11µM* | 4% | 0% | 1% | 0 | 12%
CCc1c(C)c2ccc(O)c(CN3CCN(c4ccccc4)CC3)c2oc1=O | 3% | 2% | . | . | . | .
Cc1sc2ncnc(N/N=C/c3ccc(O)cc3)c2c1C | ? | 20% | 0% | 6% | 1 | 4%
CCOC(=O)C(NC(=O)c1ccccc1Cl)(Nc1ccc(C)c(C)c1)C(F)(F)F (centres undefined) | -29% | -11% | -1% | 5% | -1 | -4%
COc1ccc2[nH]c(=O)c(CN(C(=O)c3cccc(Cl)c3)c3ccccc3OC)cc2c1 | -4% | 0% | . | . | . | .
COc1ccc(Nc2ncnc3c2cnn3-c2ccc(C)cc2)cc1Cl | -25% | -10% | . | . | . | .
CCOC(=O)C1CCCN(C(=O)c2ccccc2NC(=O)C2=C(C)OCCS2)C1 (centres undefined) | 8% | 4% | 2% | -3% | -1 | 3%
Cc1ccc(NC(=O)CSc2ccccc2)cc1S(=O)(=O)N1CCOCC1 | -12% | 5% | 2% | 9% | 2 | 4%
NC(=O)N=Nc1c(O)[nH]c2ccc([N+](=O)[O-])cc12 | 11% | -17% | 3% | 11% | -2 | 3%
CN1CCN(S(=O)(=O)c2ccc(N3CCN(S(=O)(=O)/C=C/c4ccccc4)CC3)nc2)CC1 | 7.9µM* | -14% | 0% | -3% | -3 | -3%
COc1cccc(NC(=O)CSc2nc3c(sc4ccccc43)c(=O)n2CCN(C)C)c1 | -7% | -1% | ? | -9% | -1 | 7%
Cc1ccc(S(=O)(=O)Nc2cc3c(cc2C)n(C)c(=O)c(=O)n3C)c(C)c1 | 11% | 2% | . | . | . | .
CC(=O)c1ccc(NC(=O)C2CCCN(S(=O)(=O)c3cn(C)cn3)C2)cc1 (centres undefined) | 5% | 4% | . | . | . | .
Cc1cc2c(cc1S(=O)(=O)NCc1ccc(F)cc1)OCCN2C | -16% | 12% | . | . | . | .
Cc1ccc2nc(N)[nH]c(=O)c2c1Sc1ccncc1 | . | . | . | . | . | 0%
SMILES | GLP-1R inv ag | GLP1R cytotox | MmCpn inh | uPA generation | CCT chaperon mod | GLP-1R agonist
CCCCCOc1ccc(Br)cc1/C(C)=N/NC1=NCCN1 | 2.2µM* | ? | 0% | -17% | 3 | 1%
COc1ccc(C)cc1NC(=O)CN(c1ccccc1F)S(C)(=O)=O | 2% | 9% | 1% | 0% | -1 | 1%
Cc1c(Cl)cccc1NC(=O)NC1CCCCC1 | 2% | -6% | 1% | -2% | -40* | 5%
CC(C)(CO)Cc1cc(C(C)(C)C)c(O)c(C(C)(C)C)c1 | 7.1µM* | -23% | -1% | 9% | 0 | ?
O=S(=O)(c1cccc(Cl)c1Cl)N1CCN(C(=S)NCCCN2CCOCC2)CC1 | 7.1µM* | 1% | 1% | -8% | -5 | 5%
Cc1ccc(Cl)cc1N1CCN(S(=O)(=O)c2ccc3[nH]c4c(c3c2)CCCCC4)CC1 | ? | -19% | . | . | . | -6%
CCc1nc2nc(C)cc(Nc3cc(C)ccc3C)n2n1 | -11% | 2% | . | . | . | .
CC(C)NS(=O)(=O)c1ccc(Oc2ncc(C(F)(F)F)cc2Cl)cc1 | ? | -10% | -1% | 4% | -1 | 8%
COc1cc(NC(=O)c2cnc(N)s2)cc(C(=O)Nc2cccc(C(F)(F)F)c2)c1 | 13µM* | 13% | ? | 1% | -1 | -1%
CCc1ccc(CNC(=O)C(C)n2ccc3cc(S(=O)(=O)N4CCCCCC4)ccc32)cc1 (centres undefined) | 10µM* | -10% | . | . | . | .
CC1CC(C)CN(c2ncnc3c2cnn3Cc2ccc(Cl)cc2)C1 (centres undefined) | 2µM* | 0% | 0% | 2% | 1 | -6%
COCCCN1C(=O)C(=O)/C(=C(/O)c2ccc(S(=O)(=O)N3CCCCC3)cc2)C1c1cccc(OC)c1 (centres undefined) | 28% | 2% | -2% | 0% | -84* | -6%
CC(C)(C)c1ccc(Oc2ccc(NC(=O)c3ccco3)cn2)cc1 | 2.5µM* | -28% | -3% | 1.3µM* | -1 | 26%
c1ccc(Cn2nnnc2C(c2cccs2)N2CCSCC2)cc1 (centres undefined) | -29% | 10% | 1% | -12% | 1 | 0%
CCN(CC)CCNC(=O)c1c(C)[nH]c(/C=C2\C(=O)Nc3ccc(F)cc32)c1C | . | . | . | . | . | -11%
COc1ccc(NC(=O)c2ccc(C)cc2)cc1 | ? | -20% | 0% | 10µM* | -2 | -2%
CCn1c(C)c(C)c2cc(C(=O)NCCN3CCOCC3)ccc21 | -6% | 7% | -6% | -14% | -40* | -3%
COc1ccc(-c2nc3ccccc3s2)cc1NC(=O)COc1cccc(C)c1 | 1% | 4% | . | . | . | .
COc1ccc(OC)c(-n2c(SCC(=O)Nc3cccc(S(N)(=O)=O)c3)nc3ccccc3c2=O)c1 | -1% | -10% | -7% | 2% | -40* | 17%
